Source: PubChem BioAssay (several laboratories)
PfHsp90 yeast 2 – reduces growth (ATP signal) of yeast expressing P. falciparum Hsp90 | S. cerevisiae expressing PfHsp90, BacTiter-Glo ATP, 48 h; yeast lacking PDR1 and PDR3 efflux regulators | inhibition, % at 9.4 µM | 0.32% of 310,000 active;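 active means every replicate shows inhibition above about 80%, whatever the replicate mean, limit read from the data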;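 further: 0% = DMSO neutral controls and 100% = 20 µM radicicol positive controls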
TIM10 inh – TIM10 yeast growth inhibition. inhibition, % at 10 µM. S. cerevisiae TIM10 strain growth, BacTiter-Glo luminescence, 24 h. AID 463195. 1.4% of 330,000 active;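 active means inhibition of 40% or more at the single tested concentration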;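 further: wild-type TIM10 isogenic control strain grown at permissive 25 °C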
ATG4B inh – inhibitors of human ATG4B cysteine protease. Q9Y4P1. ATG4B cleavage of LC3-PLA2, NBD-HPC fluorescence, 1 h. inhibition, % at 8.33 µM. 0.51% of 340,000 active. AID 504462; in the data active means inhibition above about 40%
Target sequence (Q9Y4P1 whole entry, looked up): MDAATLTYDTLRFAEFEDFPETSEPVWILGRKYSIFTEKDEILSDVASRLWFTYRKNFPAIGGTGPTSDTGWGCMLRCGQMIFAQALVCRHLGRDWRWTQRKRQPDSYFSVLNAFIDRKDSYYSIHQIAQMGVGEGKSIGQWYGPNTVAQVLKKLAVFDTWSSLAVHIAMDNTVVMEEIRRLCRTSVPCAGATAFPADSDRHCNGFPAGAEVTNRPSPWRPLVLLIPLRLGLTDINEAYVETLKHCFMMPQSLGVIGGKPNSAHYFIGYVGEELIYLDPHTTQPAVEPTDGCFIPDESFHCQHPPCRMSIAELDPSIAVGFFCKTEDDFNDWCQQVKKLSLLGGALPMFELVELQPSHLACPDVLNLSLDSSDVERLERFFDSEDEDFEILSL
SKKanGAS inh – SKKanGAS growth inhibition; AID 1662; inhibition, % at 7.5 µM; S. pyogenes SKKanGAS, kanamycin growth, BacTiter-Glo, 6 h; 1.3% of 300,000 active;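 active means mean replicate score, as percent of positive control median, at least 50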;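 further: strain carries kanamycin resistance gene driven by streptokinase promoter and grows in 40 µg/ml kanamycin; loss of luminescence reflects streptokinase promoter inhibition or plain growth inhibition; 0% = median of DMSO wells and 100% = positive control at its reference dose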
tim10-1 inh – inhibits growth of tim10-1 mutant yeast. 2.2% of 330,000 active. AID 463190. S. cerevisiae tim10-1 ts strain growth, BacTiter-Glo, 24 h. inhibition, % at 20 µM;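 active means inhibition of at least 40%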;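 further: mutant grown at 25 °C; 0% = DMSO wells with yeast and 100% = wells holding no yeast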
tim23-1 inh – inhibits growth of tim23-1 mutant yeast | 1.3% of 330,000 active | inhibition, % at 20 µM | S. cerevisiae tim23-1 growth, BacTiter-Glo luminescence, 24 h | AID 463212;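 active means growth inhibition of the mutant yeast at or above 50%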;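 further: temperature-sensitive mutant grown at 25 °C; plate controls were DMSO-treated mutant yeast for no effect and medium wells lacking yeast for full effect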
The depositor's hits bear a star; . = no result shown. Most compounds without a hit are left out; they make up all but 4.7% or so of the library.

SMILES	PfHsp90 yeast 2	TIM10 inh	ATG4B inh	SKKanGAS inh	tim10-1 inh	tim23-1 inh
CCOc1ccc(CC(=O)NNC(=S)Nc2ccc(OC)c(OC)c2)cc1	-6.6	5.4	-4.6	6.1	-4.9	6.5
COc1cc(OC)c2cc(C(=O)N/N=C/c3ccccc3O)[nH]c2c1	15.1	21.5	4.5	103.3*	0.7	25.7
COc1cc(N=c2c([N+](=O)[O-])nn(-c3ccc4c(c3)OCCO4)n2O)cc(OC)c1	8.5	5.7	-20.1	73.3*	6.1	8.4
COc1ccc(C(CC(=O)N2CCCC2)c2c(OC)cc(OC)c3c(-c4ccccc4)cc(=O)oc23)cc1 (stereo not given)	0.7	-4.8	-8.2	17.1	2.4	17.2
OCCN(CCO)c1ccc(C(c2ccccc2Cl)c2ccc(N(CCO)CCO)cc2Cl)c(Cl)c1	-22.4	-4.8	31.6	83.3*	27.5	3.9
CCc1nnc(NC(=O)CSc2nnc(-c3ccccc3OC)n2-c2ccc(C)cc2)s1	7.0	14.1	-2.6	2.9	11.4	15.4
O=C(N/N=C/c1cc(Br)ccc1O)c1ccncc1	14.6	6.8	-6.8	104.1*	2.8	42.9
Clc1ccccc1CN(Cc1ccco1)Cc1nnnn1C1CCCC1	84.6*	-15.6	8.2	17.1	11.3	7.4
Cc1ccc(NC(=O)c2cc(S(=O)(=O)NCCc3ccccc3)ccc2F)cc1Cl	-5.2	33.2	-7.5	42.6	31.6	39.6
CN1CCc2c(n(CC(O)CN3C(=O)c4ccccc4S3(=O)=O)c3ccccc23)C1=O (stereo not given)	-5.9	.	-6.4	.	.	.
O=C(NC(=S)N1CCCCC1c1cccnc1)c1ccc(F)cc1 (stereo not given)	9.4	4.4	-6.7	99.1*	34.4	22.8
CC(C)Sc1nsc2nc(=O)c(/C=C3\C=Nc4ccccc43)c(N)n12	-66.0	0.1	22.1	73.9*	-21.5	20.9
Cc1ccc2sc(NNC(=O)c3cc(-c4cccs4)nc4ccccc34)nc2c1C	.	.	.	90.2*	.	.
CCOC(=O)c1sc(N2C(=O)C(O)=C(C(=O)c3ccco3)C2c2cccc(Cl)c2)nc1C (stereo not given)	31.2	-15.1	.	63.4*	11.3	18.7
CCN(CC)CCCNC(=O)Cn1ncc2c(=O)oc3ccc(C)cc3c21	13.7	-4.5	-2.7	-0.8	7.1	6.8
CCN(CC)CCCN1C(=O)c2oc3ccccc3c(=O)c2C1c1cccc(OC)c1OC (stereo not given)	-4.4	7.2	-1.0	5.8	9.7	21.2
COc1ccc(-c2csc(NC(=O)c3ccc(S(=O)(=O)N4CCc5ccccc5C4)cc3)n2)cc1	6.6	8.9	11.5	5.4	19.5	7.8
O=C(COC(=O)CCC1CCCC1)Nc1ccccc1Sc1ccccc1	-1.8	-9.9	-4.1	80.2*	14.4	-1.2
Cc1cccc(-c2nc3ccccc3c(=O)[nH]2)c1	-27.2	27.6	-5.8	-0.2	16.3	10.7
Cc1ccc2[nH]c(C(=O)N/N=C/c3ccccc3O)c(C)c2c1	-17.2	7.3	-6.1	101.4*	-14.9	1.6
O=S(=O)(c1c(F)cccc1F)N(CCc1ccc(F)cc1)C[C@@H](O)COCc1ccccc1	119.6*	.	29.5	.	.	.
Cc1ccc(S(=O)(=O)NCC(=O)NCC(=O)NC(C)c2ccccc2Br)cc1C (stereo not given)	5.4	17.0	-6.6	-1.6	-9.0	8.3
O=C(Nc1cccc(NC(=O)c2cccs2)c1)c1ccc(F)cc1	7.4	19.9	-2.2	2.5	-10.0	3.7
Cc1ccc(-n2cccc2C(=O)NS(=O)(=O)c2ccc(C)cc2)cc1	13.4	-11.6	7.3	-3.1	-8.2	21.0
Cc1cc(C)c2ccc(N)nc2c1O	-19.0	14.8	-6.3	98.6*	24.5	-0.4
O=C(COc1ccccc1)Nc1nc(-c2ccncc2)cs1	-14.7	15.3	-13.8	11.7	24.6	32.2
CCOC(=O)c1ccc(Nc2ccc([N+](=O)[O-])cn2)cc1	5.4	8.8	-1.9	-4.8	7.7	-2.6
N/C(=N\OC(=O)Cc1cccs1)c1ccc(Cl)cc1	-8.6	8.6	1.4	-13.6	1.5	-11.7
CCS(=O)(=O)N1CCC(NC(=O)c2ccco2)CC1	.	3.6	-0.6	-8.8	14.0	7.8
CCCN1Cc2cccc(C(=O)Nc3ccc4c(c3)OCO4)c2C1=O	-1.8	11.3	-11.7	7.9	28.5	-13.2
